Reference: publication PMC4336329 (PLoS ONE, 2015)
Among all 310,000 compounds or so, about 14,000 (4.5%) showed an effect of 50% or more. The effect is printed as a negative number. Many of the other results were omitted from the sample, so strong results are more common in it than they were.

Biological target: human ether-à-go-go-related gene (hERG) potassium channel (human, UniProt Q12809)
Assay: primary screen, population patch clamp on CHO cells stably expressing hERG; higher = less effect of the substance
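Also: peak tail current of the secondary pulse compared with the same well before compound.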

Sequence of human ether-à-go-go-related gene (hERG) potassium channel (Q12809 whole entry, looked up): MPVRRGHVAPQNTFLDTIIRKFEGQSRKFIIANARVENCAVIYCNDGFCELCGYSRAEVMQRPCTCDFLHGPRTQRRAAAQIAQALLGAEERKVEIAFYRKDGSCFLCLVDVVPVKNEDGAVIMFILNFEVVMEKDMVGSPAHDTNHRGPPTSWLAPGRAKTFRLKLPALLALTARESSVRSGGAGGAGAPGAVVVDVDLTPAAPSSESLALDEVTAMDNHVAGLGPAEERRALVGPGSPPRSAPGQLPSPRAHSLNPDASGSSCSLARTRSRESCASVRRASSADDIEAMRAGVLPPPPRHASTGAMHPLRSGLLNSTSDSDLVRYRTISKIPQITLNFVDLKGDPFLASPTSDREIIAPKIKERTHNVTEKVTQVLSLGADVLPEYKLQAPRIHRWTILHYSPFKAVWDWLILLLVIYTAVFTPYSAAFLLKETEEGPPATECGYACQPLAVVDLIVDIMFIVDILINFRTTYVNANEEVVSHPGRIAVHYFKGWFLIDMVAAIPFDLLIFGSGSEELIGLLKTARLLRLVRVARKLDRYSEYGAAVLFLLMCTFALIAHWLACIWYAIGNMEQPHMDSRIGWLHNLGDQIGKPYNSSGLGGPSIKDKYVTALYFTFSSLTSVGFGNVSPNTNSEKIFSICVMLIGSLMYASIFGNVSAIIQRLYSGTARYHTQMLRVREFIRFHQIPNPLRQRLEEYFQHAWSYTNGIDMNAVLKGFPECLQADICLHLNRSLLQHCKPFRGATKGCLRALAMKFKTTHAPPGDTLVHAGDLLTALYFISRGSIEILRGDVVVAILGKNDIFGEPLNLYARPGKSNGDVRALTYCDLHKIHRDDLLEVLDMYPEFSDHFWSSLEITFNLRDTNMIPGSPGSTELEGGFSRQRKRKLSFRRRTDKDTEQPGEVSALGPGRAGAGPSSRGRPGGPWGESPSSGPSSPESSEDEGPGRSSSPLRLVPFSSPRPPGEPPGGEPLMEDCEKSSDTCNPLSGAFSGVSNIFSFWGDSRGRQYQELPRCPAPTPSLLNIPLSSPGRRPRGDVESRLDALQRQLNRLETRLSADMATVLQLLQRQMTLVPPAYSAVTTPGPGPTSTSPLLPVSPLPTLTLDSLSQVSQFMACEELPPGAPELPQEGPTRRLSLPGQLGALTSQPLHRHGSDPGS

Structure (SMILES) | hERG current change (%, negative = inhibition) at 10uM
CC[C@@H](C)C(NC(=O)OC(C)(C)C)c1cn([C@@H](CCC(=O)OC(C)(C)C)C(=O)N2CCN(C(=O)OC(C)(C)C)CC2)nn1 (stereo partly drawn) | -17.6%
C#Cc1cccc(C(=O)N2CCCC(C(=O)c3ccc(OC)cc3C)C2)c1 (stereo not drawn) | -6.8%
O=C(COC(=O)CCCC1=NS(=O)(=O)c2ccccc2N1)Nc1ccccc1 | 24.7%
O=S(=O)(c1ccc2c(c1)CCN2)N1CCOCC1 | -2.2%
Cc1ccc(OCC(=O)c2ccc3c(c2)CCCC3)cc1C | 4.7%
CCOC(=O)C1(CCc2ccccc2)CCN(C(=O)C2=C(C)OCCO2)CC1 | -15.2%
CCC(C)NCCCCOc1cc(C)cc(C(C)C)c1 (stereo not drawn) | -54.9%
CC1=C(C(=O)OC(C)C)C(c2ccc(Br)s2)NC(=O)N1 (stereo not drawn) | -48%
CCCn1c(SCC(=O)c2ccc3c(c2)OCCO3)n[nH]c1=O | 22.6%
COCCOC(=O)C1=C(C)N=C2SCCC(=O)N2C1c1cccs1 (stereo not drawn) | 13.8%
Cc1ccc(S(=O)(=O)N2CCN(CCNC(=O)C(=O)NCc3ccccc3)CC2)cc1 | 5.65%
CN1CCN(c2oc(/C=C/c3ccccc3)nc2C#N)CC1 | -53.7%
Cc1ccc(S(=O)(=O)N2CCN(c3cc4c(cc3[N+](=O)[O-])n(C)c(=O)n4C)CC2)cc1 | -4.2%
COC(=O)c1cc(Cl)nc2ccccc12 | -7.89%
CCN(CC)CCN(C(=O)C1=COCCO1)c1nc2cc(C)cc(C)c2s1.Cl | -69%
O=S(=O)(c1cccc(-c2n[nH]c(=S)o2)c1)N1CCOCC1 | 14.9%
CC(=O)c1ccc(OCCCC(=O)Nc2cc(S(=O)(=O)N(C)C)ccc2C)cc1 | 0.514%
CN(C)Cc1nc2ccccc2c(=O)n1Cc1nc(-c2cc3ccccc3o2)cs1 | 9.3%
CCCOc1ccc(/C=N/NC(=O)CN2CCCCC2)cc1 | -49.7%
COc1ccc(N2CCN(C(=O)COc3ccccc3)CC2)cc1 | -20.6%
CN1CCN(C2=C(Cl)C(=O)N(c3ccc(Cl)c(Cl)c3)C2=O)CC1 | 14.1%
CC1(C)CCC(=O)C=C1Nc1ccc(F)c(Cl)c1 | 7.56%
Cc1nc(NCCCO)c(C#N)c2c1COC(C)(C)C2 | -15%
COc1ccc(C(=O)Nc2ccccc2C(=O)NC(C)C)cc1OC | -6.82%

Structure (SMILES) | hERG current change (%, negative = inhibition) at 10uM
CC(C)(C)C1CCc2c(sc(NC(=O)c3cccs3)c2C(=O)N2CCCCC2)C1 (stereo not drawn) | 7.32%
CC(C(=O)N1CCc2ccccc21)N1CCc2ccccc2C1 (stereo not drawn) | -18.9%
COc1ccccc1C(c1nnnn1C(C)C)N1CCN(C(=O)c2ccco2)CC1 (stereo not drawn) | 1.24%
COc1ccc(CN2CCNC(=O)C2CC(=O)NCC2CCOCC2)c(C)c1C (stereo not drawn) | -19.6%
O=C(NCc1ccccc1Cl)C1CCN(c2ncnc3c2nc2n3CCCCC2)CC1 | -30.9%
CCC(=O)NCCc1nc2cc(NC(=O)Nc3ccccc3)ccc2n1C | 18.8%
O=C1Nc2ccccc2Oc2cc([N+](=O)[O-])cc(Oc3ccccc3)c21 | -24.5%
Cc1ccc(-c2csc3nc4ccc(C(=O)NCCO)cc4c(=O)n23)cc1 | 12.1%
O=C(NC12CC3CC(CC(C3)C1)C2)C12CC3CC(C1)CC(n1cnc(Cl)n1)(C3)C2 | 2.42%
CN(c1ccc(C(=O)NC2CCCC2)cc1)S(=O)(=O)c1ccc(Cl)cc1 | 16.2%
COc1ccc(C(=O)NC2CC2)cc1OC1CCN(Cc2cnn(C)c2)CC1 | -32.7%
NC(=O)N1N=C2/C(=C/c3ccccc3)CCCC2C1c1ccccc1 (stereo not drawn) | -17.1%
COc1ccc(CCN=C(N)NS(=O)(=O)c2ccc(C)cc2)cc1OC | 6.05%
O=C(/C=C/c1ccc(F)cc1)N1CCN(Cc2ccccc2)CC1 | -40.6%
Cc1cc[n+](-c2[nH]c(=O)sc2/C=N/N=C(\[O-])c2ccncc2)cc1 | 5.61%
CCOC(=O)N1CCN(S(=O)(=O)c2c[nH]c(C(=O)OC)c2)CC1 | 12%
c1ccc(CSc2nnc(-c3cccs3)n2Cc2ccco2)cc1 | -46.8%
CCN(CC)CCn1c(=N)n(CC(O)COc2ccccc2)c2ccccc21.Cl (stereo not drawn) | -52.1%
CCN(CC)CCNC(=O)c1ccc(NC(=O)c2cc(-c3ccco3)nc3ccccc23)cc1 | -30.2%
Cc1cc(F)ccc1S(=O)(=O)Nc1ccccc1C(=O)Nc1ccccc1-c1nc2ccccc2[nH]1 | 4.92%
Cc1cccc(Nc2nc(N)c([N+](=O)[O-])c(N3CCOCC3)n2)c1 | -37.1%
O=C(CN1CCN(S(=O)(=O)c2ccc(F)c(Cl)c2)CC1)N1CCNC1=O | -1.79%
COC(=O)c1cccc(-c2ccc(/C=N/N3C(=O)C4C5C=CC(C6CC56)C4C3=O)o2)c1 (stereo not drawn) | -8.32%
CSc1ccc(Cn2nnc(C(=O)NCc3ccccc3)c2N)cc1 | -0.141%

Structure (SMILES) | hERG current change (%, negative = inhibition) at 10uM
Cc1nc(CCNC(=O)CC2C(=O)NCCN2Cc2ccoc2)nc2c1CCCC2 (stereo not drawn) | -36.7%
CCCCN(CC)CCNC(=O)Cn1cnc2sc(C)c(S(=O)(=O)N3CCC(C)CC3)c2c1=O | -19.1%
CCc1noc(C)c1C(=O)N(CCCOC)c1c(N)n(Cc2ccccc2)c(=O)[nH]c1=O | 27.3%
O=C(OCC(=O)N1CCCC1=O)c1nc(Cl)ccc1Cl | 5.78%
c1ccc(CCNc2nc(-c3ccncc3)nc3ccccc23)cc1 | 3.71%
Cc1cccc(-c2sc(Nc3ccccc3)n[n+]2-c2ccc(F)cc2)c1.[Cl-] | 21.7%
CCNC(=S)Nc1ccc(Cl)cc1Cl | -14%
O=C(NC(=S)NCc1cccnc1)c1cc2ccccc2o1 | 8.71%
CC(NC(=O)CCNC(=O)c1ccc(Br)cc1)c1ccc(-n2ccnc2)cc1 (stereo not drawn) | -66.5%
N=c1c(C(=O)NCC2CCCO2)cc2c(=O)n3ccccc3nc2n1C1CCCC1 (stereo not drawn) | -76.9%
CC1CCCCC1NC(=O)c1nnc(Cc2ccc(Cl)cc2)o1 (stereo not drawn) | -9.72%
Cl.Clc1ccc(SCCOCCN2CCc3ccccc3C2)cc1 | -53.7%
C=CCn1c(SCC(=O)Nc2ccc3c(c2)CCC3)nnc1-c1cccs1 | -76.9%
Cc1ccc(NC(=O)NCCN2CCCCC2)cc1Cl | -51.7%
COc1cc(CNCCc2ccccc2)ccc1OCC(N)=O.Cl | -17.4%
O=C(N/C(=C/c1ccc(Br)cc1)C(=O)N1CCCCC1)c1ccccc1F | -40.7%
COc1ccc(C2=Nn3c(nnc3-c3ccccn3)SC2)cc1OC | -34.3%
O=C(Nc1cc(F)cc(F)c1)c1ccc(NCCc2ccccc2)c([N+](=O)[O-])c1 | 3.74%
COc1ccccc1NC(=O)C(=O)NCc1ccncc1 | -5.14%
CC1(C(=O)NCCCNc2ncc(C(F)(F)F)cc2Cl)C=CCN1C(=O)c1ccccc1 (stereo not drawn) | -56.4%
Cl.N=c1n(CCO)c2ccccc2n1CCOc1ccc(Cl)cc1Cl | -63.8%
NC(=O)c1oc2ccccc2c1NC(=O)c1ccc(F)cc1 | 10.9%
Cc1ccc2[nH]c3c(=O)n(CC(=O)N4CCN(C)CC4)ncc3c2c1 | -1.46%
COc1cccc(CN2CCCC(C(=O)c3ccc4c(c3)OCO4)C2)c1OC (stereo not drawn) | -63.3%

Structure (SMILES) | hERG current change (%, negative = inhibition) at 10uM
Cc1ccc(Cl)cc1NC(=S)N(CCCN1CCN(C)CC1)Cc1cccs1 | -61.7%
Cc1ccc(S(=O)(=O)Nc2ccnc3ccccc23)cc1 | -4.28%
COc1cccc(NC(=O)C2CCCN(c3ncnc4c3nc3n4CCCCC3)C2)c1 (stereo not drawn) | -67.4%
COc1ccc(CCNC(=O)COc2ncnc3cc([N+](=O)[O-])ccc23)cc1 | -16.5%
CN1CCN(c2ccc(-c3cccc(NC(=O)COc4ccccc4)c3)nn2)CC1 | -35.9%
Cc1ccccc1NC(=O)C(C)O/N=C/c1cccc([N+](=O)[O-])c1 (stereo not drawn) | -38.7%
COC(=O)/C(=C\Nc1ccccc1)NC(=O)c1ccc(Cl)cc1Cl | -17.2%
CC(=O)Oc1ccc(NC(=O)Cc2ccccc2)cc1 | 24.9%
COCCn1cc(C(=O)NCc2ccco2)c2c3ccccc3n(C)c2c1=O | -20.6%
CC(=O)N(Cc1ccc(F)cc1)C1=C(NCCc2ccccc2)C(=O)c2ccccc2C1=O | -0.648%
CCn1cc(C(=O)NC(=S)Nc2ccccc2Br)cn1 | 3.21%
CC(=O)Nc1ccc(Sc2ncccc2C(=O)Nc2ccc(F)cc2)cn1 | 13.9%
O=C1CC(c2ccc(F)cc2)CC2=C1C(c1ccc([N+](=O)[O-])o1)Nc1ccccc1N2 (stereo not drawn) | -47.3%
CC(NC(=O)Cc1cccs1)c1ccccc1 (stereo not drawn) | 24.5%
CN(C)C(=S)NC1(C)CCS(=O)(=O)C1 (stereo not drawn) | 6.89%
O=c1c2ccccc2nc(SCc2ccncc2)n1CC1CCCO1 (stereo not drawn) | -54%
Cn1nnnc1SCC(=O)N1CCN(c2ccccc2)CC1 | 12.4%
Cc1ccc(C(=O)NCCCn2ccnc2)cn1 | 4.36%
Cl.Clc1ccc2nc3c(c(-c4ccccc4)c2c1)CNCC3 | -37.3%
N#Cc1c(-c2ccccc2)c(-c2ccccc2)nn(CC(=O)NNC(=O)Nc2ccc(Cl)c(Cl)c2)c1=O | -1.35%
Cl.c1ccc(CCn2nnnc2CN2CCN(C3CCCC3)CC2)cc1 | -3.4%
